# From PubChem
# tim10-1 inh – inhibits growth of tim10-1 mutant yeast; S. cerevisiae tim10-1 ts strain growth, BacTiter-Glo, 24 h; inhibition, % at 20 µM; 330,000 compounds, 2.2% hits;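 active = inhibition of at least 40%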;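 note: mutant grown at 25 °C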
# tim23-1 inh – inhibits growth of tim23-1 mutant yeast. 330,000 compounds, 1.3% hits. AID 463212. S. cerevisiae tim23-1 growth, BacTiter-Glo luminescence, 24 h. inhibition, % at 20 µM;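 active = growth inhibition of the mutant yeast at or above 50%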;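 note: temperature-sensitive mutant grown at 25 °C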
# TIM10 inh – TIM10 yeast growth inhibition | S. cerevisiae TIM10 strain growth, BacTiter-Glo luminescence, 24 h | 330,000 compounds, 1.4% hits | AID 463195 | inhibition, % at 10 µM;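 active = inhibition of 40% or more at the single tested concentration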;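 note: wild-type TIM10 isogenic control strain grown at permissive 25 °C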
# SKKanGAS inh – inhibitors of SKKanGAS S. pyogenes growth in kanamycin (SK-promoter or general growth effect). BacTiter-Glo, 6 h. inhibition, % at 7.5 µM. 300,000 compounds, 1.3% hits;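 active = mean replicate score, as percent of positive control median, at least 50; inconclusive = mean below 50 but one replicate at or above 50; inactive = mean and every replicate below 50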;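 note: strain carries kanamycin resistance gene driven by streptokinase promoter and grows in 40 µg/ml kanamycin; loss of luminescence reflects streptokinase promoter inhibition or plain growth inhibition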
# PfHsp90 yeast 2 – growth inhibition of yeast expressing Plasmodium Hsp90; S. cerevisiae expressing PfHsp90, BacTiter-Glo ATP, 48 h; yeast lacking PDR1 and PDR3 efflux regulators; inhibition, % at 9.4 µM; 310,000 compounds, 0.32% hits;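 active = every replicate shows inhibition above about 80%, whatever the replicate mean, limit read from the data; inconclusive = mean inhibition reaches the set limit but some replicate falls short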
# EBI2 block – EBI2 (human) antagonism; P32249; EBI2 beta-arrestin recruitment, luminescence, 7a,25-OHC stimulated; inhibition, % at 5 µM; 360,000 compounds, 0.81% hits; AID 651636; in the data active = inhibition above about 38%;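 note: enzyme fragment complementation signal reports receptor beta-arrestin coupling in cells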
# Target sequence (P32249 whole entry, looked up, the tested form may be a part): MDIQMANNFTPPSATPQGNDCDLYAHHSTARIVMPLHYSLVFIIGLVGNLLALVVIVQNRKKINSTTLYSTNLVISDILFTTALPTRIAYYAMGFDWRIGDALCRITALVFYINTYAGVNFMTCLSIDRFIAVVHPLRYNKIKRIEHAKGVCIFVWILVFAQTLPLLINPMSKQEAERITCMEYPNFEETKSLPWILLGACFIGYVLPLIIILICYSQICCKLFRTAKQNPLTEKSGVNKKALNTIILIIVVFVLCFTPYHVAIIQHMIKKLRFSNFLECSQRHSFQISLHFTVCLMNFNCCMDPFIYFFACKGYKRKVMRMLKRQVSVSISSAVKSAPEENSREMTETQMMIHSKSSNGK
# tim10-1 conf – tim10-1 yeast growth inhibition, confirmed. shares compounds with tim10-1 inh. 7,400 compounds, 56% hits. inhibition, % at 20 µM. S. cerevisiae tim10-1 ts strain growth, BacTiter-Glo, 24 h. AID 463213;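 active = inhibition of yeast growth at or above a set limit in either of two repeat tests at 20 µM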;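 note: tim10-1 mutant grown at permissive 25 °C to find synthetic lethal compounds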
# Hits are given with their value; i = inactive; ? = inconclusive; nt = no result shown. This is a sample that favours compounds with a hit; in the whole collection about 4.7% have one here.
SMILES,tim10-1 inh,tim23-1 inh,TIM10 inh,SKKanGAS inh,PfHsp90 yeast 2,EBI2 block,tim10-1 conf
CCCOc1ccc(NC(=O)CC2C(=O)N(CC)C(=S)N2Cc2cccs2)cc1 (centres undefined),49.6,i,i,i,i,i,34.9
COCCN(C(=O)C1CC1)c1nnc(-c2ccc(C)cc2)s1,i,i,i,i,i,i,nt
COc1cccc(-c2nc3ccc(O)cc3c(=O)o2)c1,55,i,i,i,i,i,i
Cc1ccc(OCC(=O)Nc2ccc(C(=O)Nc3ccccc3C(=O)O)cc2)cc1C,nt,nt,nt,nt,nt,i,nt
COC(=O)c1ccsc1NC(=O)CCS(=O)(=O)c1ccc(Cl)cc1,56.2,i,i,i,i,i,59.1
CCCSc1cc(N2CCOCC2)nc(-c2ccccc2Cl)n1,i,i,i,i,i,i,nt
COc1cccc(NC(=S)NNC(=O)c2ccccc2OC(F)F)c1,i,i,i,i,i,i,nt
O=C(NCCc1ccc(Cl)cc1)c1ccc(S(=O)(=O)N2CCCC2)cc1,48,i,i,i,i,i,45
O=C1c2cccnc2C(Nc2ccc(Br)cc2)N1Cc1cccs1 (centres undefined),41.1,i,i,i,nt,i,i
COc1ccc(NC(=S)N(CCC(C)C)C2CCN(C(C)C)CC2)cc1,i,i,i,i,i,i,nt
COc1cccc(CNc2nc3nc(C)c(Cl)c(C)n3n2)c1,48,i,i,i,i,i,29
CCOc1ccc(OCc2ccc(C(=O)N3CCCC(C)C3)cc2)cc1 (centres undefined),41.1,i,i,i,i,i,i
O=C(c1cc(COc2ccc(F)c(F)c2)on1)N1CCN(C2CCCCC2)C(=O)C1,40.4,i,i,i,i,i,i
CCOC(=O)c1ccc(NC(=O)Cn2ncc(Cl)c(Cl)c2=O)cc1,40,i,i,i,i,i,i
O=C(Nc1ccc(F)cc1)c1cccc2c1C(=O)N(CC1CCCO1)C2 (centres undefined),i,i,i,i,i,i,nt
Cn1c(SC2CCCCC2=O)nnc1-c1ccccc1F (centres undefined),i,i,i,i,i,i,nt
CCOC(=O)c1ccc2nc(NC(=O)c3ccco3)sc2c1,41.4,i,i,i,i,i,i
CCN(CC)C1CCCCC1NS(=O)(=O)c1ccc(Cl)cc1 (centres undefined),i,i,i,i,i,i,nt
O=C(Nc1nnc(C2=COCCO2)o1)c1ccc(Cl)cc1,57,i,i,i,i,i,32
CNC(=O)c1cnn(-c2nc(-c3ccc(OC)cc3)cs2)c1C(F)(F)F,i,i,i,i,i,i,nt
COCCCN1C(=O)C(CC(=O)NC(c2ccccc2)c2ccccc2)CC(C(=O)N(C(C)C)C(C)C)=C1C (centres undefined),nt,nt,nt,nt,nt,i,nt
CCCCCCC(=O)N(O)C1CC(=O)N(c2ccc(C)cc2)C1=O (centres undefined),71,i,i,i,106,i,44
Cc1ccc(C(=O)Nc2nc3ccc(S(C)(=O)=O)cc3s2)o1,44,i,i,i,nt,i,38
CC(=O)OC[C@@H]1CN(Cc2ccccc2)C[C@H](n2cnc3c(NCC(C)C)ncnc32)O1,nt,nt,nt,nt,nt,i,nt
O=C(O)Cc1coc2ccc3ccccc3c12,43.8,i,i,i,nt,i,48.4
SMILES,tim10-1 inh,tim23-1 inh,TIM10 inh,SKKanGAS inh,PfHsp90 yeast 2,EBI2 block,tim10-1 conf
Cc1c(Cl)cccc1NC(=O)c1nc(C)n(-c2cc(OC(C)C)c(Cl)cc2Cl)n1,43,i,i,i,i,i,i
C=CCn1c(SCc2ccccc2C#N)nnc1-c1cc(Br)ccc1O,44,i,i,i,i,i,i
O=S(=O)(c1ccc(Cl)cc1)N1CCN(CCc2ccncc2)CC1,i,i,i,i,i,i,nt
CCOC(=O)N1CCN(C(=O)c2ccc(CSc3ccc(Cl)cc3)cc2)CC1,44.9,i,i,i,i,i,44.8
O=C(N/N=C/c1cccnc1)c1cc(-c2ccccc2OCc2ccccc2)n[nH]1,i,i,i,i,i,i,nt
CCCOc1ncnc2c1[nH]c1ccc(OC)cc12,i,i,i,i,i,i,nt
CC(=O)Nc1ccc2nc(NC(=O)COc3cccc(C)c3)sc2c1,i,i,i,i,i,i,nt
CN(C)c1ccc(C2CC(=O)C=C(Nc3ccccc3N)C2)cc1 (centres undefined),i,i,i,i,nt,i,nt
O=C(CCN1CCc2ccccc2C(c2ccccc2)C1)c1ccc2c(c1)OCCO2 (centres undefined),56,i,i,i,138,i,56
COC(=O)CN1C(=S)N(c2ccc(OC)cc2)C(=O)/C1=C/c1ccc(OC)cc1,49.9,i,i,i,i,i,36.6
Cc1cc(C)n(S(=O)(=O)c2ccc(C(C)(C)C)cc2)n1,43,i,i,i,nt,i,38
CC(C1CC1)N(C(=O)c1ccccc1O)c1ccccc1 (centres undefined),i,i,i,i,nt,i,i
CN1CCN(S(=O)(=O)c2cccc(C(=O)Oc3cccc(Br)c3)c2)CC1,41,i,i,i,i,i,i
O=C(CCn1c(=S)oc2ccccc21)NC1CCCCC1,i,i,i,i,i,i,nt
CN(CC(=O)Nc1sccc1C(N)=O)S(=O)(=O)c1ccc(Cl)cc1,i,i,i,nt,i,i,nt
O=C(O)c1ccc(Cl)c2c1C1C=CCC1C(c1ccccn1)N2 (centres undefined),42.7,i,i,i,nt,nt,i
CC(OC(=O)c1cccs1)C(=O)NC1CCCCC1C (centres undefined),i,i,i,nt,i,i,nt
CC(=O)O[C@]1(C(C)=O)CC[C@H]2[C@@H]3C=CC4=CC(=O)C=C[C@]4(C)[C@H]3CC[C@@]21C,40,i,i,i,i,i,i
O=C1CC(SCc2nc3ccccc3[nH]2)C(=O)N1c1ccc(F)c(Cl)c1 (centres undefined),54,i,i,i,i,i,42
O=C1/C(=C/c2ccccc2F)SC(=S)N1CC(=O)N1CCCCC1c1cccnc1 (centres undefined),45,i,i,i,i,i,i
CN(Cc1ccccc1)Cc1nc2c(c(=O)n(C)c(=O)n2C)n1Cc1ccc(Cl)cc1,40.3,i,i,i,i,i,i
C/C(=N\Nc1nc(N2CCCCCC2)nc(N2CCCCCC2)n1)c1ccccc1,40.1,i,i,58.9,i,i,i
Oc1ccc2ccccc2c1/C=N/Nc1ccccc1,i,i,i,i,i,i,nt
CCc1ccc(S(=O)(=O)NCC2(N3CCOCC3)CCCCC2)cc1,i,i,i,nt,i,i,nt
Cc1ccc(S(=O)(=O)N2CCN(CCC#N)CC2)cc1,i,i,i,i,i,i,nt
CN(CC(=O)Nc1cccc(F)c1)C(=O)CC1CCCCC1,i,i,i,i,i,i,nt
O=C1OCCN1N=Cc1ccco1,nt,nt,nt,nt,i,i,nt
